Assay results published in PubChem BioAssay (NCI).
This is part of a sample that, as a whole, favours compounds with a hit. Of some 83,000 tested, about 20% had one in any assay.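 Interpretation: 100, growth as untreated; towards 0, rising growth inhibition; 0, no net growth; 0 to -100, cell death. Compounds scoring below 10 were considered active.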 The source made the active and inactive calls.

Assays:
Experiment in all cases: NCI-60 one-dose screen, 48 h (100 = growth as untreated, 0 = no growth, -100 = all killed)
Conditions in all cases: 10 µM unless noted
SR leukemia = test system: SR leukemia
RPMI-8226 leukemia = test system: RPMI-8226 leukemia
OVCAR-8 ovarian = test system: OVCAR-8 ovarian
OVCAR-5 ovarian = test system: OVCAR-5 ovarian
OVCAR-4 ovarian = test system: OVCAR-4 ovarian
SK-OV-3 ovarian = test system: SK-OV-3 ovarian
IGROV1 ovarian = test system: IGROV1 ovarian
OVCAR-3 ovarian = test system: OVCAR-3 ovarian
HS 578T breast = test system: HS 578T breast
NCI/ADR-RES ovarian = test system: NCI/ADR-RES ovarian

Measured: growth

Cc1ccc2c(n1)C(=O)C(Br)=C(C1CCCC1)C2=O
inactive: SR leukemia 31.1% | RPMI-8226 leukemia 55.9% | OVCAR-8 ovarian 96% | OVCAR-5 ovarian 106% | OVCAR-4 ovarian 112% | SK-OV-3 ovarian 88.7% | IGROV1 ovarian 96% | OVCAR-3 ovarian 82.9% | HS 578T breast 93.1% | NCI/ADR-RES ovarian 97.1%

COC(=O)c1c2c(c(C)[n+]([O-])c1C)C(=O)C(NCc1cccc(OC)c1)=CC2=O
inactive: SR leukemia 17.6% | RPMI-8226 leukemia 33.1% | OVCAR-5 ovarian 67.6% | SK-OV-3 ovarian 89.6% | IGROV1 ovarian 12.3% | HS 578T breast 82.7%
active: OVCAR-8 ovarian -4.96% | OVCAR-4 ovarian -28.6% | OVCAR-3 ovarian -12.1% | NCI/ADR-RES ovarian 8.5%

COC1=CC(c2ccc[nH]2)=N/C1=C\c1[nH]c(C)c(C(=O)OC(C)C)c1C
active: RPMI-8226 leukemia -34.6% | OVCAR-8 ovarian 2.67% | OVCAR-5 ovarian -40.2% | OVCAR-4 ovarian -49.7% | SK-OV-3 ovarian 7.3% | IGROV1 ovarian -41.5% | OVCAR-3 ovarian -53.9% | HS 578T breast -32.8% | NCI/ADR-RES ovarian -12.5%
inactive: SR leukemia 11.8%

C=CCc1c(O)c(C(=O)/C=C/c2ccccc2)c(OC)c2ccoc12
active: RPMI-8226 leukemia 6.17%
inactive: SR leukemia 20.6% | OVCAR-8 ovarian 29.6% | OVCAR-5 ovarian 90.5% | OVCAR-4 ovarian 49.1% | SK-OV-3 ovarian 74.4% | IGROV1 ovarian 54.7% | OVCAR-3 ovarian 13.7% | HS 578T breast 66.1% | NCI/ADR-RES ovarian 21%

COc1ccc(-c2cc(-c3ccc(Cl)cc3)c(C#N)c(=O)n2Cc2ccc(C(=O)Nc3ccccc3N)cc2)cc1
inactive: SR leukemia 40.9% | RPMI-8226 leukemia 57.1% | OVCAR-8 ovarian 92.8% | OVCAR-5 ovarian 96.7% | OVCAR-4 ovarian 76.3% | SK-OV-3 ovarian 92.6% | IGROV1 ovarian 78.3% | OVCAR-3 ovarian 42.6% | HS 578T breast 46.2% | NCI/ADR-RES ovarian 71.2%

C[PH+](c1nc2ccccc2nc1[PH+](C)C(C)(C)C)C(C)(C)C.C[PH+](c1nc2ccccc2nc1[PH+](C)C(C)(C)C)C(C)(C)C.[Au+].[Cl-] (stereo not given)
active: SR leukemia 6.59% | RPMI-8226 leukemia -18.1% | OVCAR-8 ovarian -54.3% | OVCAR-5 ovarian -100% | OVCAR-4 ovarian -100% | SK-OV-3 ovarian -100% | IGROV1 ovarian -87.9% | OVCAR-3 ovarian -100% | HS 578T breast -38.6% | NCI/ADR-RES ovarian -79.5%

Clc1cc(Cl)c(Cl)c(-c2nnc(SCc3ccncc3Br)o2)c1
active: SR leukemia -26.8%
inactive: RPMI-8226 leukemia 72.9% | OVCAR-8 ovarian 120% | OVCAR-5 ovarian 80.1% | OVCAR-4 ovarian 90.6% | SK-OV-3 ovarian 101% | IGROV1 ovarian 72.9% | OVCAR-3 ovarian 89% | HS 578T breast 90.4% | NCI/ADR-RES ovarian 89.6%

Oc1c(Br)cc(Br)c2ccc(Cn3cc(-c4ccc(C(F)(F)F)cc4)nn3)nc12
active: SR leukemia -22.9% | RPMI-8226 leukemia -1.77% | OVCAR-3 ovarian -7.84%
inactive: OVCAR-8 ovarian 59.5% | OVCAR-5 ovarian 89% | OVCAR-4 ovarian 54% | SK-OV-3 ovarian 110% | IGROV1 ovarian 79.6% | HS 578T breast 101% | NCI/ADR-RES ovarian 105%

COc1cc(-c2nccc3[nH]c(-c4ccc5cc[nH]c5c4)nc23)cc(OC)c1OC
inactive: OVCAR-8 ovarian 12.4% | OVCAR-5 ovarian 41.5% | OVCAR-4 ovarian 39.3% | IGROV1 ovarian 29.5% | HS 578T breast 31.1% | NCI/ADR-RES ovarian 12.7%
active: SR leukemia -4.95% | RPMI-8226 leukemia -43% | SK-OV-3 ovarian 1.3% | OVCAR-3 ovarian 2.2%

O=C(N/N=C/c1ccc(Cl)cc1)c1[nH]c2ccc(Cl)cc2c1-c1ccccc1
active: RPMI-8226 leukemia -3.56% | SK-OV-3 ovarian -1.75% | OVCAR-3 ovarian -13.4% | NCI/ADR-RES ovarian 1.79%
inactive: SR leukemia 52.2% | OVCAR-8 ovarian 28.8% | OVCAR-5 ovarian 51.5% | OVCAR-4 ovarian 41.4% | IGROV1 ovarian 17.3% | HS 578T breast 82%

CC1=C2[C@@H](CC1)[C@]1(C)O[C@@](C(C)C)(C[C@H]1OC(=O)[C@H](C)O)[C@H]2OC(=O)/C=C/c1ccccc1
active: HS 578T breast -2.45% | NCI/ADR-RES ovarian 4.27%
inactive: SR leukemia 71.9% | RPMI-8226 leukemia 65.6% | OVCAR-8 ovarian 10.2% | OVCAR-5 ovarian 97.9% | OVCAR-4 ovarian 81.7% | SK-OV-3 ovarian 83.5% | IGROV1 ovarian 97.4% | OVCAR-3 ovarian 91.1%

CCN1C(=S)N(c2ccccc2)C2NC(=S)N(/N=C/C=C/c3ccccc3OC)C21 (stereo not given)
active: SR leukemia 8.81% | OVCAR-8 ovarian 1.79% | OVCAR-3 ovarian 2.96% | HS 578T breast 9.64% | NCI/ADR-RES ovarian 4.46%
inactive: RPMI-8226 leukemia 13.3% | OVCAR-5 ovarian 28.7% | OVCAR-4 ovarian 45% | SK-OV-3 ovarian 30.5% | IGROV1 ovarian 23.8%

O=C(Nc1cccc(-c2ccc(N3CCOCC3)nn2)c1)Nc1cccc(C(F)(F)F)c1
inactive: SR leukemia 60.4% | RPMI-8226 leukemia 31.4% | OVCAR-8 ovarian 35.4% | OVCAR-5 ovarian 125% | OVCAR-4 ovarian 73.3% | SK-OV-3 ovarian 104% | IGROV1 ovarian 97.1% | OVCAR-3 ovarian 74.3% | HS 578T breast 91.6% | NCI/ADR-RES ovarian 72.2%

O=C1C(Cl)=C(NCCCCCCNC2=C(Cl)C(=O)c3ccccc3C2=O)C(=O)c2ccccc21
inactive: SR leukemia 88% | RPMI-8226 leukemia 85.2% | OVCAR-8 ovarian 77.6% | OVCAR-5 ovarian 110% | OVCAR-4 ovarian 22.5% | SK-OV-3 ovarian 98% | IGROV1 ovarian 38.2% | OVCAR-3 ovarian 47.3% | HS 578T breast 89.3% | NCI/ADR-RES ovarian 93.5%
